Active and inactive are the calls of the source.
Experiments:
[1] = tested on: PRMT1 (protein arginine N-methyltransferase 1); test: small molecules binding arginine methyltransferase PRMT1 – biochemical, small-molecule microarray, 635 nm fluorescence, primary screen (AID 1088); conditions: higher = more signal;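 note: binding of Prmt1 protein to compounds spotted on small-molecule microarray slides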
[2] = growth effects on S. cerevisiae YJM789 – YJM789 clinical isolate, OD600, 24 h, basal, primary screen (AID 1089); conditions: higher = more signal, called active from +8 up or from −8 down;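 note: growth of clinical yeast isolate S. cerevisiae YJM 789 seeded 1000 cells per well; test concentration not given here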
[3] = S. pombe growth modifiers, basal conditions – strain 972, OD600, 24 h, no modulator, primary screen (AID 1090);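 note: basal condition with compound alone and no growth modifier present; test concentration not given here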; conditions: S. pombe 972 growth, higher = more signal, called active from +8 up or from −8 down
[4] = budding yeast growth modifiers under rapamycin – strain BY4716, OD600, 96 h, primary screen (AID 1091); note: test concentration not given here; conditions: S. cerevisiae BY4716 + rapamycin, higher = more signal, called active from +8 up or from −8 down
[5] = biological target: Torsin-1A-interacting protein 2 (Homo sapiens) (UniProt Q8NFQ8); test: small molecules binding lysate-expressed LULL1 – cell lysate, human LULL1 lysate, 635/667 nm fluorescence, primary screen (AID 1092); conditions: small-molecule microarray, hLULL1 lysate binding, 635 nm fluorescence; higher = more signal;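 note: probe is lysate of COS7 cells overexpressing human LULL1; score merges per-feature 667 nm fluorescence with signal-to-noise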
[6] = optical density change of DRC41 E. coli – strain DRC41, OD650, 24 h, E. coli filamentation project, primary screen (AID 1093);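 note: MC1000 strain lacking acrAB efflux and sulA so SOS filamentation is blocked; test concentration not given here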; conditions: E. coli DRC41 growth, higher = more signal, called active from +8 up or from −8 down
[7] = probe aLefty2 binding to arrayed compounds – biochemical, biotinylated probe, 635/667 nm fluorescence, primary screen (AID 1094); conditions: small-molecule microarray, higher = more signal;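 note: score merges spot fluorescence near 667 nm with spot signal-to-noise ratio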
[8] = tested on: Noggin (protein binding on small-molecule microarray); test: small molecules binding Noggin protein – biochemical, 635/667 nm fluorescence, primary screen (AID 1095); conditions: 635 nm fluorescence, higher = more signal;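 note: score merges 667 nm feature fluorescence with signal to noise over triplicate slides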
[9] = biological target: Neurogenic locus notch homolog protein 3 (Homo sapiens) (UniProt Q9UM47); test: small molecules binding NOTCH3 protein – biochemical, 635/667 nm fluorescence, primary screen (AID 1096); conditions: small-molecule microarray, 635 nm fluorescence, higher = more signal
[10] = probe aEGFR binding to arrayed compounds – biochemical, biotinylated probe, 635/667 nm fluorescence, primary screen (AID 1097); conditions: small-molecule microarray, higher = more signal;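 note: probe is a biotinylated anti-EGFR antibody binding compounds printed on slides; score combines fluorescence near 667 nm and signal to noise of each spot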

Sequence of Neurogenic locus notch homolog protein 3 (Homo sapiens) (Q9UM47 whole entry, looked up): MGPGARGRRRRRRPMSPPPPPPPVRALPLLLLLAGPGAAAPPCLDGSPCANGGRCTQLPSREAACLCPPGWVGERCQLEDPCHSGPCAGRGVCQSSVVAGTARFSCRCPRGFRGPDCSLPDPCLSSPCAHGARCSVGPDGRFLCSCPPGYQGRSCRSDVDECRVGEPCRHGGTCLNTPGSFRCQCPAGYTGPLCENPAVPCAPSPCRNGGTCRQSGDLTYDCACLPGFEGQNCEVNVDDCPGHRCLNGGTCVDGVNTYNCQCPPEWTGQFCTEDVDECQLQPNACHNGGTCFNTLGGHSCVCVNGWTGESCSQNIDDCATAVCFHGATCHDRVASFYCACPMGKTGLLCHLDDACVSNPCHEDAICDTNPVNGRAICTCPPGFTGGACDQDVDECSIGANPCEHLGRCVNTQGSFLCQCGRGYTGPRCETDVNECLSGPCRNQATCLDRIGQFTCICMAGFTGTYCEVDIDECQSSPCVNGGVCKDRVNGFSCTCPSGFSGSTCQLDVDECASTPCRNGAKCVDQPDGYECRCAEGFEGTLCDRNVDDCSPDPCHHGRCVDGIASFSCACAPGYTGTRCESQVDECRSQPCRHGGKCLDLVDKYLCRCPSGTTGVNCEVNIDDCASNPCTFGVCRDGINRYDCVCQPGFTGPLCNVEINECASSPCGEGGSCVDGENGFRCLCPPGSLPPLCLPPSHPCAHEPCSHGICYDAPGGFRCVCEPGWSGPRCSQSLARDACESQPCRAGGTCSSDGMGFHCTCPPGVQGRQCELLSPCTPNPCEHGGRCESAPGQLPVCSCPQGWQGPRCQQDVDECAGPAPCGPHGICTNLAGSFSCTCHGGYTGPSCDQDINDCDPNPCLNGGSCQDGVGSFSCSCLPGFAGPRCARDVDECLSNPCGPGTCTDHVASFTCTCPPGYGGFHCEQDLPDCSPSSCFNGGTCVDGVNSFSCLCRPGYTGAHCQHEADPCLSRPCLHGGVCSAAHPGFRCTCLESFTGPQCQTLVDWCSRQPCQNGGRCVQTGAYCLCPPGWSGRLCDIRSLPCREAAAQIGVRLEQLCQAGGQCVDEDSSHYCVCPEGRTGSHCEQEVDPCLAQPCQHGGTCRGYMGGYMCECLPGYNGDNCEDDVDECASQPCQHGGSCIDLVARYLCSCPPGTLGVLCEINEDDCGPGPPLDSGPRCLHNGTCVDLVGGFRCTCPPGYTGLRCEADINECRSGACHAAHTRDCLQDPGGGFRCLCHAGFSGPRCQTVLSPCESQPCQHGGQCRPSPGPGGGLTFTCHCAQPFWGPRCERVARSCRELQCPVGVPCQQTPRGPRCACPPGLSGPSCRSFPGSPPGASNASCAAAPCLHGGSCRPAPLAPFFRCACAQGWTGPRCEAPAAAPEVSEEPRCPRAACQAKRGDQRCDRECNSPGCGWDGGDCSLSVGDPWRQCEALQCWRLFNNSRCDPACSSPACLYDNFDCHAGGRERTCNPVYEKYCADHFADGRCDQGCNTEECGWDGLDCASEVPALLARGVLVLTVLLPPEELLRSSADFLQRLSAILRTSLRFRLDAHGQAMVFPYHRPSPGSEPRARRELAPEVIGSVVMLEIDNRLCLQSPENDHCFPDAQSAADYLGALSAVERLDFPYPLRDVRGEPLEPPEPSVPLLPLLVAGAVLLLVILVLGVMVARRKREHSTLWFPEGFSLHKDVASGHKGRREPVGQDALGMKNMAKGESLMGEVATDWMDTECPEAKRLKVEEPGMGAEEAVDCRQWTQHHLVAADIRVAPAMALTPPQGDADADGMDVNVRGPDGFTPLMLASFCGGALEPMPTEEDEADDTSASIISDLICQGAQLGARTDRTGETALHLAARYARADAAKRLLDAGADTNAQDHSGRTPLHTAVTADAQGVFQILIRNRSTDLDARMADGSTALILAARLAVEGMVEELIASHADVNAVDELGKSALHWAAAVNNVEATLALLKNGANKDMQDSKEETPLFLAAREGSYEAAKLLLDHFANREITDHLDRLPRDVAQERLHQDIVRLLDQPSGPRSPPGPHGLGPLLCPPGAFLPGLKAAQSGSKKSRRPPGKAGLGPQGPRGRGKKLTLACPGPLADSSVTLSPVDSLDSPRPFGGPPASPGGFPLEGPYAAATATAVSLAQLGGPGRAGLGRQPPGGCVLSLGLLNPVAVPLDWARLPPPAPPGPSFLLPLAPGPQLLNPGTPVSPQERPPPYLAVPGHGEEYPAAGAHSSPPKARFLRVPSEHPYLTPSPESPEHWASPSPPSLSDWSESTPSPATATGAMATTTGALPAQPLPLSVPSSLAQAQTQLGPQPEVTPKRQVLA
Sequence of Torsin-1A-interacting protein 2 (Homo sapiens) (Q8NFQ8 whole entry, looked up): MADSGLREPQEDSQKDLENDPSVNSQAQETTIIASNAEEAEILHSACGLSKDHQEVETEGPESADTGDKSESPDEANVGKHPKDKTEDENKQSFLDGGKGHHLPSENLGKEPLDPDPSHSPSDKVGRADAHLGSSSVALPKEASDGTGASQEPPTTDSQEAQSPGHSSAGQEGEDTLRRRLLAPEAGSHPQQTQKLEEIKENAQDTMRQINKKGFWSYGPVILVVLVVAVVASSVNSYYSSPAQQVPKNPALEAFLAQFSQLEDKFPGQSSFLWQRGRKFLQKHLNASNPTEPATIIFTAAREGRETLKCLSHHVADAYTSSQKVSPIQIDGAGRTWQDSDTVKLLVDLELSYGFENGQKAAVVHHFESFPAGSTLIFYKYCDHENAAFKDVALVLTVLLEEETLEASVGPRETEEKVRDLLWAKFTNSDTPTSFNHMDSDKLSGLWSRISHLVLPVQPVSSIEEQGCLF

| Compound | composite z-score [1] | z-score [2] | z-score [3] | z-score [4] | composite z-score [5] | z-score [6] | composite z-score [7] | composite z-score [8] | composite z-score [9] | composite z-score [10] |
| --- | --- | --- | --- | --- | --- | --- | --- | --- | --- | --- |
| COCC(=C=CC[C@H](O)c1ccc(OCCO)cc1)CCO | 1.18 | 0.028 (inactive) | -0.406 (inactive) | -0.274 (inactive) | 2.42 | 0.399 (inactive) | 0.106 | 1.21 | 0.227 | 0.0882 |
| O=C(NCCN1CCOCC1)[C@@H]1c2ccccc2C(=O)N(Cc2ccccc2Cl)[C@H]1c1ccc(CO)cc1 | -0.7 | 0.506 (inactive) | 0.545 (inactive) | -0.214 (inactive) | -0.201 | 0.561 (inactive) | -0.547 | -1.31 | -1.4 | -0.362 |
| CCCCC[C@H]1OC[C@@]23C=C(Br)[C@@H](CC12)[C@@]1(CO1)C3=O (stereo not given in full) | 0.915 | -1.01 (inactive) | -6.44 (inactive) | -0.76 (inactive) | 0.24 | -0.971 (inactive) | -0.231 | 0.483 | 0.0322 | -0.122 |
| COc1cc2c(cc1O)C(C1CC1)N(Cc1cccc(OC(F)(F)F)c1)CC2 (stereo not given) | 0.694 | -2.19 (inactive) | -5.25 (inactive) | -2.53 (inactive) | 1.88 | 0.394 (inactive) | -0.0575 | -0.242 | -0.167 | 0.0009 |
| C=C(/C(=C/C[C@H](OC(=O)c1ccncc1)c1ccc(CO)o1)c1cnc2ccccc2c1)C(C)C | 1.52 | 1.22 (inactive) | -1.67 (inactive) | 0.433 (inactive) | 0.947 | -0.358 (inactive) | 0.0249 | 0.963 | 1.05 | 0.523 |
| COC(=O)C/C=C/C[C@]1(O)C(=O)N(C)c2ccccc21 | 0.756 | -1.73 (inactive) | -1.35 (inactive) | -1.02 (inactive) | 0.423 | 1.48 (inactive) | -0.186 | 0.739 | 0.434 | -0.0805 |
| Cc1ccc(NN2C(C(O)c3c(F)cccc3Cl)C=CC3C(=O)N(C4CCCCC4)C(=O)C32)cc1 (stereo not given) | 1.43 | -0.58 (inactive) | -0.362 (inactive) | -0.262 (inactive) | 3.02 | -0.0346 (inactive) | 0.184 | -0.203 | 1.05 | 0.0708 |
| Cc1ccc(N2C(=O)c3ccccc3[C@@H](C(=O)NCCCN(C)C)[C@@H]2c2ccc(CO)cc2)nc1 | 0.0027 | -0.292 (inactive) | -0.636 (inactive) | -0.81 (inactive) | -0.732 | 0.213 (inactive) | 0.186 | -0.572 | -0.916 | 0.576 |
| CCCCC(O)C1C=CC2C(=O)N(C)C(=O)C2N1N(c1ccccc1)c1ccccc1 (stereo not given) | 1.56 | -0.0289 (inactive) | 0.483 (inactive) | 0.251 (inactive) | 3.1 | -1.8 (inactive) | -0.0441 | -0.0371 | 1.1 | 0.111 |
| C=CCNC(=O)[C@@H]1[C@H]2C(=O)O[C@H](c3ccccc3)[C@H](c3ccccc3)N2[C@H](c2ccc(OCCO)cc2)[C@@]12C(=O)N(C(=O)OCCOC)c1ccc(C#Cc3ccc(OC)cc3)cc12 | 1.49 | 1.59 (inactive) | 1.77 (inactive) | 6.26 (inactive) | 3.13 | 0.361 (inactive) | 0.0645 | 1.23 | 1.05 | -0.0974 |
| C=CCC(OC(C)=O)[C@@H]1[C@@H](N(Cc2ccc(-c3cccc(C(F)(F)F)c3)o2)C(=O)c2ccc(-c3ccccc3)cc2)c2cc(OCCCO)ccc2N1C(=O)Cc1ccc2ccccc2c1 (stereo not given in full) | -0.457 | 0.955 (inactive) | 0.863 (inactive) | 1.09 (inactive) | 0.512 | -0.898 (inactive) | -0.0928 | -0.214 | -0.3 | -0.235 |
| CO[C@H]1O[C@H](CO)[C@@H](OC(=O)CCc2ccccc2)[C@@H]2OC(=O)[C@@H](Cc3ccccc3)C/C=C/C[C@H](Cc3ccccc3)C(=O)O[C@@H]12 | 1.35 | -0.0668 (inactive) | 0.0286 (inactive) | 5.61 (inactive) | 1.25 | 0.241 (inactive) | -0.119 | 0.435 | 0.922 | -0.067 |
| COCCCNC(=O)[C@@]1(CCC(=O)OC(C)(C)C)N=C(c2ccc(OCCCO)cc2)O[C@H]1c1ccccc1N=[N+]=[N-] | 1.27 | -0.197 (inactive) | 0.362 (inactive) | -0.875 (inactive) | 3.13 | 1.21 (inactive) | 0.644 | -0.0445 | 0.377 | 0.458 |
| COC(=O)[C@]1(CCS(=O)(=O)c2ccccc2)N=C(c2ccc(OCCCO)cc2)O[C@@H]1c1ccccc1N=[N+]=[N-] | 1.54 | 0.764 (inactive) | -2.44 (inactive) | 35.7 (active) | 3.23 | -1.29 (inactive) | 0.346 | 1.22 | 1.04 | 0.6 |
| CN1C2C=C(CCCO)C(C3C(=O)N(C(N)=O)C(=O)C32)C1C1CC1 (stereo not given) | -0.0255 | -0.163 (inactive) | -0.0516 (inactive) | -0.32 (inactive) | 0.0963 | -0.583 (inactive) | -0.0812 | -0.22 | -0.523 | -0.163 |
| CCCC[C@@H](O)C1=C(COC)C[C@H]2C(=O)N(C)C(=O)[C@H]2[C@H]1CO | 0.0449 | -2.33 (inactive) | -1.77 (inactive) | -1.21 (inactive) | -0.419 | 1.1 (inactive) | -0.353 | 0.578 | -0.277 | -0.156 |
| COCCOC(=O)N1C(=O)[C@@]2(c3cc(C#CCCO)ccc31)[C@H](C(=O)Nc1nc3ccccc3s1)[C@H]1C(=O)O[C@H](c3ccccc3)[C@H](c3ccccc3)N1[C@@H]2c1ccc(O)cc1 | 1.54 | 1.32 (inactive) | 0.663 (inactive) | 2.23 (inactive) | 2.79 | 0.467 (inactive) | 0.027 | 0.797 | 1.03 | 0.152 |
| Cc1ccccc1C(O)C1C=CC2C(=O)NC(=O)C2N1Nc1ccccn1 (stereo not given) | 0.049 | 0.833 (inactive) | 0.459 (inactive) | 0.0715 (inactive) | 1.6 | -0.957 (inactive) | 0.0361 | 0.232 | -0.308 | 0.092 |
| Cc1ccc(S[C@]2(C(=O)NCC(F)(F)F)CC(=O)N(Cc3cc(C(F)(F)F)cc(C(F)(F)F)c3)[C@@H]2c2ccc(CO)cc2)cc1 | 1.31 | 0.0966 (inactive) | -0.322 (inactive) | -1.53 (inactive) | 1.79 | -0.002 (inactive) | -0.152 | -0.556 | -0.133 | -0.181 |
| NC(=O)[C@@]1(Cc2ccccc2)COC(c2ccc(OCCCO)cc2)=N1 | -0.57 | 1.2 (inactive) | 0.196 (inactive) | 1.19 (inactive) | 3.05 | 1.05 (inactive) | -0.0736 | -0.555 | -0.537 | -0.136 |
| COc1cc2c(cc1O)C(c1cccs1)N(Cc1cc3c(cc1Br)OCO3)CC2 (stereo not given) | 1.53 | -0.592 (inactive) | -4.96 (inactive) | -0.859 (inactive) | 3.45 | -1.45 (inactive) | 0.183 | 0.289 | 1.07 | 0.0778 |
| COCCOC(=O)N1C(=O)[C@@]2(c3cc(C#CC4(O)CCCCCC4)ccc31)[C@H](c1ccc(O)cc1)N1[C@H](c3ccccc3)[C@H](c3ccccc3)OC(=O)[C@H]1[C@@H]2C(=O)N1CCN(c2ncccn2)CC1 | 1.55 | 0.12 (inactive) | -0.247 (inactive) | 1.07 (inactive) | 2.57 | -0.321 (inactive) | -0.0282 | 0.0969 | 0.987 | -0.0234 |
| CC(C)[Si]1(C(C)C)OCc2cc(C3CC3)nc(-c3ccc(Oc4ccccc4)cc3)c21 | -0.834 | 1.95 (inactive) | 1.12 (inactive) | 2.1 (inactive) | -0.229 | -0.26 (inactive) | -0.13 | -0.27 | -0.488 | -0.062 |
| C=CC[C@@]1(C(=O)NCCCOC)N=C(c2ccc(OCCCO)cc2)O[C@@H]1c1ccccc1 | 1.24 | -3.84 (inactive) | -1.61 (inactive) | -0.725 (inactive) | 3.37 | 0.734 (inactive) | 0.211 | 0.0729 | -0.741 | 0.0353 |
| COc1ccc([Si](C)(C)[C@@H]2[C@@H](CCO)O[C@]3(C(=O)N(Cc4ccccc4)c4ccc(N5CCOC5=O)cc43)[C@H]2C)cc1 | 1.51 | 2.55 (inactive) | -0.522 (inactive) | 17.5 (active) | 1.78 | 1.44 (inactive) | -0.0722 | 0.446 | 0.693 | -0.14 |
| CCOC(=O)C[C@H]1[C@H](OC(=O)c2ccccc2-c2ccccc2)[C@@H](NC(=O)c2ccc3ccccc3n2)c2cc(OCCCO)ccc2N1C(=O)Cc1ccc(OC)cc1 | 0.115 | 0.59 (inactive) | -0.167 (inactive) | -0.0843 (inactive) | 0.346 | -0.776 (inactive) | -0.111 | 0.287 | 0.384 | -0.12 |
| CC(C)(C)OC(=O)CC[C@@]1(C(=O)NCC(O)CO)N=C(c2ccc(OCCCO)cc2)O[C@@H]1c1ccccc1CN=[N+]=[N-] (stereo not given in full) | 0.782 | -0.614 (inactive) | 0.0076 (inactive) | -0.753 (inactive) | 2.89 | 0.188 (inactive) | -0.0691 | 0.153 | 0.558 | -0.0229 |
| CCOC(=O)C1=C[C@@H](C(C)(C)C)N(S(=O)(=O)c2ccc(C)cc2)[C@H]1c1cccc2ccccc12 | 0.735 | 2.23 (inactive) | 2.75 (inactive) | 2.97 (inactive) | 2.36 | -0.296 (inactive) | -0.034 | 0.171 | 1.09 | -0.0828 |
| CCCC1(C(=O)OC)C=C2C(=C(C)C(=O)C2C)CN1 (stereo not given) | -1.06 | -0.105 (inactive) | 0.883 (inactive) | 0.578 (inactive) | 0.941 | -0.827 (inactive) | 0.0932 | -0.0743 | -0.0768 | -0.0828 |

Source: PubChem BioAssay
